Only some compounds are listed: those with a hit (about 1.2% of all), similar ones and a draw of the others.
CIT2-GFP yeast = yeast TOR pathway CIT2-GFP modulation; AID 2029; hit rate 0.065% among 320,000; GFP response vs DMSO, % at 10 µM; S. cerevisiae CIT2-GFP strain, flow cytometry, 3 h; 100 means same as DMSO wells;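 active = GFP response relative to DMSO above a set limit, near the screen mean plus 3 SD, cut at about 150% in these data; inconclusive = Fewer than 70 cells measured for a yeast strain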;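 also: ratio of well median GFP fluorescence to mean of DMSO wells on the plate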
AGP1-GFP MLPCN = yeast TOR pathway AGP1-GFP modulation; S. cerevisiae AGP1-GFP multiplex flow cytometry, 3 h; GFP as percent of DMSO wells; GFP response vs DMSO, % at 10 µM; hit rate 0.02% among 320,000;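 active = GFP response relative to DMSO above a set limit, near screen average plus 3 SD, cut at about 150% in these data; inconclusive = fewer than 70 cells counted for the yeast strain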;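 also: median GFP channel fluorescence of the gated AGP1 strain per well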
MEP2-GFP yeast = modulators of TOR pathway MEP2-GFP in S. cerevisiae. S. cerevisiae MEP2-GFP strain, flow cytometry GFP, 3 h; 100% = DMSO control level. GFP response vs DMSO, % at 10 µM. hit rate 0.51% among 330,000. AID 2016;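 active = GFP response versus DMSO above a set limit, roughly screen mean plus 3 SD, cut at about 180% in these data; inconclusive = fewer than 70 cells counted for a yeast strain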;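 also: median GFP fluorescence of the barcode-gated MEP2-GFP cells per well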
RPL19A-GFP yeast = yeast TOR pathway RPL19A-GFP modulation. S. cerevisiae RPL19A-GFP strain, flow cytometry, 3 h; hits give low values. percent response vs DMSO, % at 10 µM. hit rate 0.3% among 330,000. AID 2025;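 active = percent response vs DMSO below 50%; inconclusive = fewer than 70 events counted for the yeast strain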;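 also: median channel GFP fluorescence of the barcoded RPL19A-GFP strain; lower means less RPL19A-GFP as with rapamycin TOR inhibition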
LAP4 TOR yeast = alters LAP4-GFP fluorescence in TOR pathway yeast screen; hit rate 0.34% among 320,000; GFP response vs DMSO, % at 10 µM; AID 2023; S. cerevisiae LAP4-GFP multiplex, flow cytometry GFP, 3 h; median GFP as percent of DMSO wells;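 active = GFP response vs DMSO above a set limit, about the screen mean plus 3 SD, cut at about 150% in these data; inconclusive = under 70 cell events counted for the yeast strain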
Pemphigus Ab inh = human desmoglein-3 autoantibody binding inhibition | P32926 | DSG3-coupled beads, scFv-anti-DSG3-GFP binding, flow cytometry; hits give low values | binding (percent of control), % at 10 µM | hit rate 0.48% among 310,000 | AID 588358;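 active = binding more than 3 SD below its plate's average and above zero; inconclusive = below that plate limit but binding exactly zero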;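 also: hits lower antibody fragment binding to DSG3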
Large screens that a line does not name were inactive; [ ] = remark or other dose.

Cc1nc(Oc2ccccc2)c2oc3ccccc3c2n1	CIT2-GFP yeast inconclusive, AGP1-GFP MLPCN inconclusive, MEP2-GFP yeast 430[may fluoresce violet]
Cc1ccc2nc3c(cc(C(=O)NCCN4CCOCC4)c(=N)n3CCCN3CCOCC3)c(=O)n2c1	none
ClCc1cc2ccccc2nc1Cl	none
CCOCCCNC(=O)/C(C#N)=C/c1ccc([N+](=O)[O-])o1	MEP2-GFP yeast active, LAP4 TOR yeast 488 (no result: Pemphigus Ab inh)
O=S(=O)(c1cccc(Br)c1)N1CCN(c2ccnc3cc(Cl)ccc23)CC1	CIT2-GFP yeast 174[may fluoresce green]
Cc1ccccc1Oc1ncnc2oc(-c3ccccc3)cc12	MEP2-GFP yeast 267 (no result: RPL19A-GFP yeast)
CCCCN1CC(COCc2ccccc2)Oc2cccc(OCc3ccc(OC)cc3)c2S1(=O)=O (configuration not stated)	none (no result: CIT2-GFP yeast, AGP1-GFP MLPCN, MEP2-GFP yeast, RPL19A-GFP yeast, LAP4 TOR yeast)
COc1ccc(Nc2cc(C(=O)NCCCN3CCN(C)CC3)c3ccccc3n2)cc1	CIT2-GFP yeast inconclusive, MEP2-GFP yeast 244.1[may fluoresce violet], RPL19A-GFP yeast 47.4[may fluoresce violet]
COc1cc(OC)cc(N(C(=O)C2COc3ccccc3O2)C(C(=O)NC2CCCCC2)c2ccc(O)cc2)c1 (configuration not stated)	Pemphigus Ab inh 76.0
Cc1nnc(SCC(=O)N(C)C2CCS(=O)(=O)C2)n1Cc1ccccc1 (configuration not stated)	CIT2-GFP yeast inconclusive, AGP1-GFP MLPCN inconclusive, MEP2-GFP yeast 269.1[may fluoresce violet], RPL19A-GFP yeast 26.6[may fluoresce violet] (no result: Pemphigus Ab inh)
CCOC(=O)[C@H]1[C@H]2COc3ccc(Cl)cc3[C@@H]2N2C(=O)CNC(=O)[C@@]12C	none
O=C(NCC1COc2ccccc2O1)C1CCN(S(=O)(=O)c2ccccc2)CC1 (configuration not stated)	none (no result: Pemphigus Ab inh)
Cc1cccn2c(=O)c(/C=C(\C#N)C(=O)NC3CCS(=O)(=O)C3)c(Oc3ccccc3Cl)nc12 (configuration not stated)	CIT2-GFP yeast inconclusive, AGP1-GFP MLPCN inconclusive, MEP2-GFP yeast 234[may fluoresce violet]
O=C1c2ccccc2C(=O)N1CCn1ccnc1	none
Brc1ccc2c(c1)OCCOCCOc1cc(Br)ccc1OCCOCCOCCO2	LAP4 TOR yeast 219
CCCCCC(=O)N1C[C@@H](O)[C@H](n2cc(-c3ccc(F)cc3)nn2)C[C@@H]1c1ccc(OC)cc1	Pemphigus Ab inh 79 (no result: CIT2-GFP yeast, AGP1-GFP MLPCN, MEP2-GFP yeast, RPL19A-GFP yeast, LAP4 TOR yeast)
Cc1ccc(NC(=O)c2cc(NC(=O)c3ccco3)ccc2N2CCOCC2)cc1	none
Cc1nc2ccc(Br)cn2c1C(=O)N/N=C\c1ccccc1[N+](=O)[O-]	none
Cc1ccc(/C=N\NC(=O)C2CN(S(=O)(=O)c3ccccc3)CCN2S(=O)(=O)c2ccccc2)cc1 (configuration not stated)	CIT2-GFP yeast inconclusive, AGP1-GFP MLPCN inconclusive, MEP2-GFP yeast 204.1[may fluoresce violet], RPL19A-GFP yeast 24.1[may fluoresce violet]
O=C(Nc1ccccc1F)c1cc(S(=O)(=O)N2CCOCC2)cs1	Pemphigus Ab inh inconclusive
Cc1ccc(C(=O)N/C(=C/c2ccco2)C(=O)N2CCOCC2)cc1	LAP4 TOR yeast 174
Cn1c2ccc(F)cc2c2nnc(SCCN3CCCCC3)nc21	none (no result: CIT2-GFP yeast, AGP1-GFP MLPCN, MEP2-GFP yeast, RPL19A-GFP yeast, LAP4 TOR yeast)
COc1cccc(CN2CC(C(=O)NCCc3nccs3)CCC2=O)c1 (configuration not stated)	none (no result: CIT2-GFP yeast, AGP1-GFP MLPCN, MEP2-GFP yeast, RPL19A-GFP yeast, LAP4 TOR yeast)
Cc1cc(C)n(S(=O)(=O)c2ccc(C)c(C)c2)n1	none
C/C(CC(=O)NC1CCCCC1)=N\NC(=O)COc1ccc(C)cc1Br	none
CCCS(=O)(=O)N1CCN=C1SCc1ccc(F)cc1	none
Cc1ccc(/C=N/NC(=O)c2nnn(-c3nonc3N)c2CSc2ccccc2)o1	none
COc1ccc(OC)c(Nc2nc(-c3cccc([N+](=O)[O-])c3)nc3ccccc23)c1	CIT2-GFP yeast inconclusive, MEP2-GFP yeast 184[may fluoresce violet], RPL19A-GFP yeast 30[may fluoresce violet]
CC(C)N(Cc1cc2ccccc2[nH]c1=O)C(=O)c1cccc([N+](=O)[O-])c1	CIT2-GFP yeast inconclusive, AGP1-GFP MLPCN inconclusive, MEP2-GFP yeast 319[may fluoresce violet], RPL19A-GFP yeast 44[may fluoresce violet]
CCN1/C(=C/C=C/c2oc3ccc4ccccc4c3[n+]2CC)Oc2ccc3ccccc3c21	CIT2-GFP yeast active[may fluoresce green], MEP2-GFP yeast active[may fluoresce green], LAP4 TOR yeast active[may fluoresce green] (no result: AGP1-GFP MLPCN, Pemphigus Ab inh)
N=c1c(C(=O)NCCN2CCOCC2)cc2c(=O)n3ccccc3nc2n1CCCN1CCOCC1	CIT2-GFP yeast inconclusive, AGP1-GFP MLPCN inconclusive, MEP2-GFP yeast 247.5[may fluoresce violet]
C#CCOCCOCCOCCNc1nc(N2CCN(C(=O)CCCCCCCCCCNC(=O)[C@H](CCCCN)n3cc(CCO)nn3)CC2)nc(N2CCN(C(=O)CCCCCCCCCCNC(=O)[C@H](CCCCN)n3cc(CCCC(=O)O)nn3)CC2)n1	none
CCOc1cccc2sc(NC(=O)c3ccc(Br)s3)nc12	none
